The values below come from ChEMBL document CHEMBL1157539, “Thousands of chemical starting points for antimalarial lead identification” (Nature, 2010).

The structures appear in SMILES notation.

Assay type in all cases: functional
The subject of experiment [1] is Plasmodium falciparum. The experiment is described as follows: GSK_TCMDC: Inhibition of Plasmodium falciparum 3D7 in whole red blood cells, using parasite LDH activity as an index of growth. Test compounds present at 2uM.
Experiment [2] relates to Plasmodium falciparum. The experiment is described as follows: GSK_TCMDC: Inhibition of Plasmodium falciparum Dd2 in whole red blood cells, using parasite LDH activity as an index of growth. Test compounds present at 2uM.
The subject of a further experiment is HepG2. The experiment in a line: GSK_TCMDC: Percent inhibition of human HepG2 cell line. Test compounds present at 10uM.

As to `CCOC(=O)C1CCN(CCCNC(=O)/C(=C/C=C/c2cc3cc(Cl)c(Cl)cc3[nH]2)OC)CC1`, the Inhibition (commonly the relative decrease from the control value, in per cent) in the experiment with Plasmodium falciparum [1] stood at 87%; with Plasmodium falciparum [2], 78%; with HepG2 it was 23%.
For `O=C(NCc1ccco1)c1ccc(CN2CCN(C(c3ccccc3)c3ccccc3)CC2)cc1`, in that order: 96%, 92% and 6%.
For `Br.CCCCCCCCc1c(C)nc(C)c(Br)c1O`, in that order: 96%, 92% and 0%.
Consider `Cc1cccc2nc(-c3ccc(-c4cccc(CN5CCCC5CN)c4)cc3)[nH]c12.O=C(O)C(F)(F)F` (centres undefined), for which the Inhibition in the experiment with Plasmodium falciparum [1] is recorded as 91%; in the experiment with Plasmodium falciparum [2] it was 32%; with HepG2 it was 7%.
Take `Oc1ccc2nc(NCCCc3ccccc3)nc(NCCCc3ccccc3)c2c1`: the Inhibition came out at 100% with Plasmodium falciparum [1], 93% with Plasmodium falciparum [2] and 5% in the experiment on HepG2.
For `O=C(Nc1ccc(-c2csc(-c3nc4ccccc4[nH]3)c2)cc1)Nc1ccc(F)c(F)c1F`, in that order: 100%, 64% and 67%.
On the same counts, the results for `O=C(NCCN1CCOCC1)c1ccc(CNC(=O)c2ccc(O)c(-c3ccc(Cl)c(Cl)c3)c2)cc1` are 87%, 55% and 3%.
On the same counts, the results for `CC(C(=O)N1CCCC1)N1CCN(S(=O)(=O)c2ccc(C(C)(C)C)cc2)CC1` (centres undefined) are 98%, 86% and 4%.
As to `O=[N+]([O-])c1cc(/C=N/Nc2nc3ccccc3[nH]2)ccc1O`, the figures for the Inhibition with Plasmodium falciparum [1], in the experiment with Plasmodium falciparum [2] and with HepG2 were 98%, 14% and 0%, respectively.
Consider `CN1CCN=C1c1ccc(NC(=O)Nc2ccc(C3=NCCN3C)cc2)cc1.Cl`, for which the Inhibition in the experiment on Plasmodium falciparum [1] was found to be 85%; with Plasmodium falciparum [2], 69%; in the experiment with HepG2, 7%.
On the same counts, the results for `COc1cc2ccccc2cc1OCCCN1CCN(CC(c2ccc(F)cc2)N2CCN(C(C)C)CC2)CC1.Cl` (centres undefined) are 100%, 92% and 72%.
On the same counts, the results for `COc1ccc2nc(C)cc(Nc3ccc(Oc4ccc(Br)c5ccccc45)c(Cl)c3)c2c1` are 100%, 100% and 100%.
For the compound `CCN(CC)CCN(Cc1ccc(-c2ccc(C(F)(F)F)cc2)cc1)C(=O)Cn1c(CCc2cccc(C#N)c2)nc(=O)c2ccccc21.O=C(O)C(O)C(O)C(=O)O`, the Inhibition in the experiment with Plasmodium falciparum [1] was found to be 100%; in the experiment with Plasmodium falciparum [2] it was 47%; in the experiment on HepG2, 36%.
